Experiments:
Conditions in all cases: concentration: 1 μM, replicates: in singlicate; n = 1
RIPK5 = tested on: RIPK5
ROCK1 = tested on: ROCK1
ROCK2 = tested on: ROCK2
ROS1 = tested on: ROS1
[1] = tested on: RPS6KA4(Kin.Dom.1-N-terminal)
[2] = tested on: RPS6KA4(Kin.Dom.2-C-terminal)
[3] = tested on: RPS6KA5(Kin.Dom.1-N-terminal)
[4] = tested on: RPS6KA5(Kin.Dom.2-C-terminal)
[5] = tested on: T1, RSK1(Kin.Dom.1-N-terminal)
T1 construct: gene RPS6KA1

[6] = tested on: T2, RSK1(Kin.Dom.2-C-terminal)
T2 construct: gene RPS6KA1

[7] = tested on: T3, RSK2(Kin.Dom.1-N-terminal)
T3 construct: gene RPS6KA3

[8] = tested on: T4, RSK2(Kin.Dom.2-C-terminal)
T4 construct: gene RPS6KA3

[9] = tested on: T5, RSK3(Kin.Dom.1-N-terminal)
T5 construct: gene RPS6KA2

[10] = tested on: T6, RSK3(Kin.Dom.2-C-terminal)
T6 construct: gene RPS6KA2

[11] = tested on: T7, RSK4(Kin.Dom.1-N-terminal)
T7 construct: gene RPS6KA6

[12] = tested on: T8, RSK4(Kin.Dom.2-C-terminal)
T8 construct: gene RPS6KA6

S6K1 = tested on: S6K1
SBK1 = tested on: SBK1
SGK2 = tested on: SGK2
SGK3 = tested on: SGK3
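Also: KINOMEscan kinase panel screen.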

| SMILES | %Inh (RIPK5) [%] | %Inh (ROCK1) [%] | %Inh (ROCK2) [%] | %Inh (ROS1) [%] | %Inh [1] [%] | %Inh [2] [%] | %Inh [3] [%] | %Inh [4] [%] | %Inh [5] [%] | %Inh [6] [%] | %Inh [7] [%] | %Inh [8] [%] | %Inh [9] [%] | %Inh [10] [%] | %Inh [11] [%] | %Inh [12] [%] | %Inh (S6K1) [%] | %Inh (SBK1) [%] | %Inh (SGK2) [%] | %Inh (SGK3) [%] |
| --- | --- | --- | --- | --- | --- | --- | --- | --- | --- | --- | --- | --- | --- | --- | --- | --- | --- | --- | --- | --- |
| NS(=O)(=O)c1cccc(-c2ccc3nccc(-c4cccc(S(N)(=O)=O)c4)c3c2)c1 [GW867253] | 11 | 37 | 37 | 0 | 0 | 0 | 4 | 7 | 0 | 23 | 31 | 56 | 0 | 11 | 12 | 30 | 16 | 0 | 0 | 0 |
| Fc1ccc(-c2ncn(CCCN3CCOCC3)c2-c2ccccn2)cc1 [SB-211742] | 0 | 0 | 0 | 0 | 26 | 0 | 0 | 5 | 0 | 16 | 0 | 49 | 0 | 35 | 0 | 0 | 0 | 0 | 0 | 0 |
| CSc1ccc(-c2cc3ncnc(SCC(=O)O)c3s2)cc1 | 0 | 0 | 0 | 3 | 0 | 0 | 0 | 0 | 9 | 12 | 0 | 0 | 0 | 20 | 0 | 19 | 0 | 0 | 0 | 6 |
| Fc1ccc(-c2ncn(CCCN3CCOCC3)c2-c2cccnc2)cc1 [SB-211743] | 9 | 0 | 6 | 27 | 31 | 0 | 0 | 5 | 2 | 9 | 34 | 0 | 0 | 27 | 20 | 0 | 0 | 1 | 0 | 0 |
| N#Cc1c(N2CCOCC2)sc(-c2ccn[nH]2)c1-c1ccc(Cl)cc1 | 15 | 11 | 0 | 8 | 0 | 3 | 0 | 7 | 17 | 18 | 9 | 0 | 13 | 2 | 2 | 10 | 7 | 35 | 23 | 8 |
| CNc1ncnc2[nH]ncc12 [SKF-18355] | 8 | 91.5 | 84 | 0 | 23 | 0 | 0 | 17 | 0 | 15 | 46 | 0 | 5 | 22 | 16 | 0 | 24 | 0 | 0 | 0 |
| CN(C1=C(c2ccccc2)C(=O)NC1=O)c1ccccc1 [SB-334860] | 15 | 0 | 0 | 4 | 10 | 0 | 7 | 12 | 4 | 13 | 4 | 23 | 14 | 0 | 0 | 8 | 2 | 2 | 0 | 16 |
| CC(C)(C)n1cnc2c(N)ncnc21 [SKF-97359] | 0 | 52 | 33 | 64 | 10 | 0 | 0 | 0 | 0 | 80 | 0 | 18 | 2 | 18 | 0 | 46 | 5 | 0 | 0 | 0 |
| Cn1cc(-c2ccc3c(c2)CCN3C(=O)Cc2ccccc2Cl)c2c(N)ncnc21 [GSK2608885] | 13 | 1 | 0 | 86 | 36 | 0 | 32 | 3 | 99.2 | 30 | 0 | 23 | 87 | 12 | 0 | 18 | 14 | 25 | 0 | 3 |
| O=C(NCCNc1ccnc(Nc2ccc(F)cc2)n1)Nc1ccccc1F [GSK1379880] | 0 | 40 | 9 | 0 | 4 | 0 | 0 | 15 | 1 | 0 | 0 | 0 | 0 | 0 | 0 | 2 | 9 | 41 | 0 | 0 |
| CN(C(=O)c1ccc(-c2cc(-c3c[nH]nc3-c3ccccn3)ccn2)cc1)C1CCOCC1 [GW810083] | 0 | 31 | 20 | 0 | 0 | 0 | 0 | 0 | 0 | 0 | 6 | 20 | 0 | 16 | 0 | 53 | 0 | 0 | 8 | 0 |

Source: publication PMC5540273 (PLoS ONE, 2017)
